# TRHR enhancer-1: allosteric enhancers of human TRH receptor. TRHR cells, fluo-8 calcium fluorescence, EC20 TRH enhancement. P34981. enhancement, % at 2 µM. 360,000 compounds, 0.66% hits; in the data active means enhancement above about 30%; further: 0% is about no effect
#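 Enhancer read-out: after compound pinning and an initial kinetic agonist-mode read, an EC20 of TRH (10 nM final) was injected and fluo-8 calcium signal (Ex 480/Em 530) followed at 1 s/cycle for 100 cycles in TRHR-expressing cells.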
# TRPML1 inh: human mucolipin-1 channel inhibition; Q9GZU1; TRPML1-inducible cells, Ca2+ dye fluorescence, FDSS; stronger effect = lower value; inhibition of EC80 agonist-evoked calcium signal; 390,000 compounds, 0.02% hits; activity change, negative = inhibition, % (concentration not given with the values); in the data active means activity change below about -50%; inconclusive means between about -30% and that limit;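 further: stimulus is agonist 54-4 at its EC80 concentration; on the % scale 0 is the no-effect control and ±100 the full control effect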
# Target sequence (Q9GZU1 whole entry, looked up): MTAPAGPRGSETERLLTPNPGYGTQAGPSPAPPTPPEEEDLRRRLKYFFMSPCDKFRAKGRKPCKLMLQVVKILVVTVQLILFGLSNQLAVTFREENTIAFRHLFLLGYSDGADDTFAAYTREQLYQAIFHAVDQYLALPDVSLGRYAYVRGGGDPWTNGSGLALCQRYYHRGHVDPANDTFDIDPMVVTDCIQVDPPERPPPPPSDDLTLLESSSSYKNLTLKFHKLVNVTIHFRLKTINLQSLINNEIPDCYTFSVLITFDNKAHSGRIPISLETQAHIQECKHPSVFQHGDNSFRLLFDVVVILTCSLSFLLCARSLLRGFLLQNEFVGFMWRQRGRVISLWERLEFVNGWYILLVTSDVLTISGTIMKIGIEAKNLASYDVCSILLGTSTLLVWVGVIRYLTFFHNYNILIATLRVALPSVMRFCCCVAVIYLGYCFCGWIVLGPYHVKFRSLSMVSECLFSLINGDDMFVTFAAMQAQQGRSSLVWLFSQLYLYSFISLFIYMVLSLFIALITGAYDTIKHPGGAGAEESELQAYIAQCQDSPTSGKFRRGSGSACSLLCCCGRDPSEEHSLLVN
#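 TRPML1-DL cells, Tet-induced overnight (~16 h, 37 °C) at 1,500 cells/well, were loaded with Ca8 no-wash dye plus quencher for 45-90 min at room temperature. Compounds were pinned during FDSS kinetic reading; agonist 54-4 at EC80 (4 uM final) then added.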
# TRPV1 ag: activates the human vanilloid receptor TRPV1; 320,000 compounds, 0.19% hits; TRPV1-expressing cells, Fluo-8 calcium influx, agonist mode; activation, % at 8.33 µM; in the data active means activation above about 80%; inconclusive means between about 30% and that limit; further: 0% is about no effect
#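 Fluo-8 calcium influx in TRPV1-expressing cells, kinetic read (ex 480/em 520 nm). Compound added and read 3 min for agonist activity, followed by capsaicin at EC20 final and 2 min further read for enhancement.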
# TRPV1 PAM: human TRPV1 potentiation. TRPV1-expressing cells, Fluo-8 calcium influx, capsaicin EC20 potentiation. potentiation, % at 8.33 µM. 320,000 compounds, 0.02% hits; in the data active means potentiation above about 80%; inconclusive means between about 30% and that limit; further: 0% is about no effect
#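 Cells expressing TRPV1 were dye-loaded with Fluo-8 and read kinetically: 10 s baseline, 3 min after compound (agonist portion), then 2 min after EC20 capsaicin (allosteric enhancer portion). Calcium-bound dye fluorescence at 480/520 nm.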
# TRPML1 agonist: activates the human TRPML1 channel | Q9GZU1 | activation, % (no concentration beside the values) | 410,000 compounds, 0.12% hits | TRPML1-expressing cells, Ca2+ dye fluorescence, FDSS; in the data active means activation above about 50%; inconclusive means mostly about 30% to 49%; further: 0% is about no effect
#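 Agonist activity was taken from a 110 s kinetic Ca2+ dye read on the FDSS after pinning compounds onto TRPML1-DL cells. The cells were seeded at 1,500/well with Tet inducer, incubated about 16 h, then dye-loaded at room temperature.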
# TRHR agonist-1: TRH receptor (human) agonism. activation, % at 2 µM. TRHR cells, calcium flux fluo-8, FDSS agonist mode. 360,000 compounds, 0.18% hits. AID 493084; in the data active means activation above about 30%; further: 0% is about no effect
#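 Fluo-8-loaded TRHR cells; 10 s baseline, compound added, kinetic Ca2+ fluorescence read 1/s, agonist mode.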
# TRHR enhancer-2: confirmation of human TRH receptor allosteric enhancers; activity change, negative = inhibition, % at 46.1 µM; shares compounds with TRHR enhancer-1; TRH receptor cell assay, enhancer confirmation qHTS; 970 tested, under 10 active;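 further: compound effect scored on response to added TRH at EC20 of 10 nM; 0% is about no effect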
# TRHR agonist-2: confirmation of human TRH receptor agonists; 970 compounds, 8% hits; Potency, µM (titrated, usually from 46.1 µM), without a hit: top-dose activation, usual class: activators; TRHR-expressing cells, agonist activation read-out; AID 493078; shares compounds with TRHR enhancer-1; further: potency means the concentration at half of the fitted maximal effect; 0% is about no effect; nearly all actives have a fitted effect of over 75% in size
# * marks the source's active call; other numbers are inactive results; ? = inconclusive; / = not tested or not shown. Rows were chosen to be rich in hits. Some 0.99% of all compounds tested hit in one or more screens of this group. Unless noted, the call rests on the fitted dose curve; in most records, active means well fitted curve in the direction sought with a large enough effect; inconclusive means small, poorly fitted or top-dose-only effect, or another doubt; inactive means no such curve, though single readings can be large; an effect the other way counts as inactive or inconclusive.
SMILES,TRHR enhancer-1,TRPML1 inh,TRPV1 ag,TRPV1 PAM,TRPML1 agonist,TRHR agonist-1,TRHR enhancer-2,TRHR agonist-2
CC1(C)C2CCC1(CS(=O)(=O)N1CCC(C(N)=O)CC1)C(=O)C2 (stereo not given),2,6,-5,1,0,1,/,/
N=c1sccn1CC(=O)Nc1ccc(S(N)(=O)=O)cc1,54*,-5,0,7,1,1,-1,0%
CCn1cc(S(=O)(=O)c2ccccc2)c(=O)c2cc(F)c(N3CCCCCC3)cc21,4,-3,/,/,0,1,/,/
CCn1cc(C(=O)N2CCN(c3ccc([N+](=O)[O-])cc3)CC2)c(=O)c2ccc(C)nc21,46*,28,-1,17,-1,-1,16,1%
O=C(O)c1ccc(N/N=C/c2cccc(F)c2)cc1,3,-3,-5,4,0,0,/,/
O=S(=O)(c1cccs1)N1CCN(c2nc(-c3cccs3)nc3ccccc23)CC1,/,/,/,/,0,/,/,/
CCOc1ccc(C(=O)Nc2ccc(N3CCN(C)CC3)cc2)cc1[N+](=O)[O-],63*,-7,5,12,1,1,7,0%
CC(=O)NCCC1CCN(c2nc3nonc3nc2N(C)Cc2ccccc2)CC1,47*,24,?,-9,1,0,-4,0%
CCCCCCc1cc2cc(-c3nnc(-c4ccc(C)cc4)o3)c(=O)oc2cc1O,1,-23,/,/,?,-1,/,/
COc1ccccc1/C=C1\C(=O)Nc2ccccc21,41*,-5,5,0,-1,0,-9,-1%
CCOc1ccc(-c2oc3cc(Cl)ccc3c(=O)c2O)cc1OC,-11,6,/,/,23,78*,/,/
CCNc1ccccc(-c2ccc3ccccc3n2)c1=O,1,-19,21,-12,2,2,/,/
CN1OCC(S(=O)(=O)c2ccccc2)C1c1ccccc1 (stereo not given),44*,-7,-3,6,0,0,8,3%
O=S(=O)(NCCCCNS(=O)(=O)c1cccc2cccnc12)c1cccc2cccnc12,/,/,/,/,-1,/,/,/
C=CCn1c(=O)n(C(=O)OCC)c2cc(Br)ccc21,66*,-1,?,-1,1,1,-7,1%
Cc1cccc(N2CCN(C(=O)c3ccccn3)CC2C)c1 (stereo not given),1,5,?,-23,-1,-2,/,/
COc1ccccc1OCC(=O)OCC(=O)Nc1sccc1C(N)=O,-2,9,1,-7,1,34*,-1,?
CC(C)(C)n1ncc2c(=O)n(Cc3ccccc3SC(F)(F)F)cnc21,/,11,/,/,1,/,/,/
O=S(=O)(c1ccc2c(Cl)cccc2c1)N1CCN(c2nc(-c3cccs3)nc3ccccc23)CC1,/,/,/,/,0,/,/,/
S=C(NCCCc1cnc[nH]1)NCCCN(Cc1ccc(Cl)cc1)c1cc(-c2ccccc2)ccn1,/,/,/,/,0,/,/,/
O=C(Nc1ccc2c(c1)CCC2)c1cc(F)cc(F)c1,-4,-11,?,-3,1,-1,/,/
O=c1[nH]c(=S)[nH]c2n[nH]nc12,/,/,/,/,1,/,/,/
CN(CCCn1c(=S)[nH]c2ncccc2c1=O)Cc1ccccc1,46*,-2,0,15,0,-1,3,-1%
Cc1ccc(-c2c3c(=O)n(C)c(=O)n(C)c3c3cnc4ccccc4n23)cc1,59*,-1,/,/,0,0,-1,2%
Cc1ccc(C)c(N2CCN(CCCNC(=O)Cn3ncc4c([nH]c5ccccc54)c3=O)CC2)c1,4,-7,/,/,3,0,/,/
Cc1cc(NC(=O)CCN2C(=O)c3ccccc3C2=O)no1,56*,35,-1,1,-1,-1,0,-1%
COc1ccc(C(=O)Oc2ccc(/C=N/NC(=O)c3ccccc3OC)cc2[N+](=O)[O-])cc1,51*,3,0,6,0,0,-3,2%
C[n+]1ccc(/C=C/c2ccc(C=S)cc2)c2ccccc21,/,/,/,/,18,/,/,/
